The supplement of paper PMC8728848
This excerpt belongs to a sample that is enriched for the strongest signals.

How the values were obtained:
Experiment in all cases: glycan array binding signal (z-score within array); higher = stronger binding
Settings in all cases: glycan notation: IUPAC condensed, linker removed
[1] = target: Fuc(a1-2)Gal(b1-4)GlcNAc(b1-2)Man(a1-3)[Fuc(a1-2)Gal(b1-4)GlcNAc(b1-2)Man(a1-6)]Man(b1-4)GlcNAc(b1-4)[Fuc(a1-6)]GlcNAc
How it was run: (§1)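 Columns mapping to the same glycan were averaged after glycan names were converted to IUPAC-condensed notation. The data come from 3228 arrays in the Consortium for Functional Glycomics database, limited to those with an available protein sequence. Binding is reported as a within-array Z-score averaged across arrays of one protein sequence and across linkers.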

[2] = target: Fuc(a1-2)Gal(b1-4)[Fuc(a1-3)]GlcNAc(b1-3)GalNAc
How it was run: as §1

[3] = target: Fuc(a1-2)Gal6S(b1-4)GlcNAc
How it was run: as §1

[4] = target: Fuc(a1-2)[Gal(a1-3)]Gal(b1-3)GlcNAc(b1-2)Man(a1-3)[Fuc(a1-2)[Gal(a1-3)]Gal(b1-3)GlcNAc(b1-2)Man(a1-6)]Man(b1-4)GlcNAc(b1-4)[Fuc(a1-6)]GlcNAc
How it was run: as §1

[5] = target: Fuc(a1-2)[Gal(a1-3)]Gal(b1-4)[Fuc(a1-3)]GlcNAc(b1-3)GalNAc
How it was run: as §1

[6] = target: Fuc(a1-2)[GalNAc(a1-3)]Gal(b1-4)GlcNAc(b1-3)Gal(b1-4)GlcNAc
How it was run: as §1

Gal(a1-2)Gal = target: Gal(a1-2)Gal
How it was run: as §1

Gal(b1-2)Gal = target: Gal(b1-2)Gal
How it was run: as §1

[7] = target: Gal(b1-3)GalNAc(a1-3)[Fuc(a1-2)]Gal(b1-4)Glc
How it was run: as §1

[8] = target: Gal(b1-3)GlcNAc(b1-3)Gal(b1-4)Glc
How it was run: as §1

[9] = target: Gal(b1-3)GlcNAc(b1-3)GalNAc
How it was run: as §1

[10] = target: Gal(b1-3)[Fuc(a1-4)]GlcNAc(b1-2)Man(a1-3)[Gal(b1-3)[Fuc(a1-4)]GlcNAc(b1-2)Man(a1-6)]Man(b1-4)GlcNAc(b1-4)[Fuc(a1-6)]GlcNAc
How it was run: as §1

[11] = target: Gal(b1-3)[Fuc(a1-4)]GlcNAc(b1-3)Gal(b1-3)[Fuc(a1-4)]GlcNAc
How it was run: as §1

Gal(b1-4)Gal = target: Gal(b1-4)Gal
How it was run: as §1

[12] = target: Gal(b1-4)GlcNAc(b1-6)Gal(b1-4)GlcNAc
How it was run: as §1

Gal3S(b1-4)Glc6S = target: Gal3S(b1-4)Glc6S
How it was run: as §1

[13] = target: Gal3S(b1-4)[Fuc(a1-3)]Glc6S
How it was run: as §1

[14] = target: GalNAc(a1-3)Fuc(a1-2)Gal(b1-4)GlcNAc(b1-3)[GalNAc(a1-3)Fuc(a1-2)Gal(b1-4)GlcNAc(b1-6)]GalNAc
How it was run: as §1

GalNAc(b1-3)Gal = target: GalNAc(b1-3)Gal
How it was run: as §1

[15] = target: GalNAc(b1-4)GlcNAc(b1-2)Man(a1-3)[GalNAc(b1-4)GlcNAc(b1-2)Man(a1-6)]Man(b1-4)GlcNAc(b1-4)GlcNAc
How it was run: as §1

Glc(a1-4)Glc = target: Glc(a1-4)Glc
How it was run: as §1

GlcA(b1-3)Gal = target: GlcA(b1-3)Gal
How it was run: as §1

[16] = target: GlcNAc(a1-4)Gal(b1-4)GlcNAc(b1-3)Gal(b1-4)GlcNAc
How it was run: as §1

[17] = target: GlcNAc(a1-4)Gal(b1-4)GlcNAc(b1-3)Gal(b1-4)GlcNAc(b1-3)Gal(b1-4)GlcNAc
How it was run: as §1

[18] = target: GlcNAc(a1-4)Gal(b1-4)GlcNAc(b1-3)Gal(b1-4)[Fuc(a1-3)]GlcNAc(b1-3)Gal(b1-4)[Fuc(a1-3)]GlcNAc
How it was run: as §1

[19] = target: GlcNAc(b1-4)Gal(b1-4)GlcNAc
How it was run: as §1

[20] = target: Kdn(a2-3)Gal(b1-4)[Fuc(a1-3)]GlcNAc
How it was run: as §1

[21] = target: Man(a1-2)Man(a1-3)[Man(a1-2)Man(a1-6)]Man(a1-6)[Man(a1-2)Man(a1-2)Man(a1-3)]Man
How it was run: as §1

[22] = target: Man(a1-2)Man(a1-3)[Man(a1-6)]Man(a1-6)[Man(a1-2)Man(a1-3)]Man(b1-4)GlcNAc(b1-4)GlcNAc
How it was run: as §1

Man(a1-3)[Man(a1-6)]Man = target: Man(a1-3)[Man(a1-6)]Man
How it was run: as §1

Neu5Ac(a2-3)Gal = target: Neu5Ac(a2-3)Gal
How it was run: as §1

[23] = target: Neu5Ac(a2-3)Gal(b1-3)GalNAc6S
How it was run: as §1

[24] = target: Neu5Ac(a2-3)Gal(b1-4)GlcNAc(b1-2)Man(a1-3)[GlcNAc(b1-2)Man(b1-4)GlcNAc(b1-2)Man(a1-6)]Man(b1-4)GlcNAc(b1-4)GlcNAc
How it was run: as §1

[25] = target: Neu5Ac(a2-3)Gal6S(b1-4)GlcNAc
How it was run: as §1

[26] = target: Neu5Ac(a2-6)Gal(b1-4)GlcNAc(b1-2)Man(a1-3)[GlcNAc(b1-2)Man(a1-6)]Man(b1-4)GlcNAc(b1-4)GlcNAc
How it was run: as §1

[27] = target: Neu5Ac(a2-6)Gal(b1-4)GlcNAc(b1-2)Man(a1-3)[Man(a1-6)]Man(b1-4)GlcNAc(b1-4)GlcNAc
How it was run: as §1

[28] = target: Neu5Gc(a2-3)Gal(b1-4)GlcNAc
How it was run: as §1

Neu5Gc(a2-6)GalNAc = target: Neu5Gc(a2-6)GalNAc
How it was run: as §1

B1: NanH (Corynebacterium diphtheriae), C6JSW6 (protein)
chain: MYSSNRTYSRAILGLSAVLTLSFTSLVAPVNAEEPETVVPATAELEGEVAATLPSAETGLLDAAPPKPVARGAAGDLQLPAVNEKEVFEEGRVIRAPEPDQSRCYRIPALVTAKNGDLLLAFDNRYGGGDGAKTWCRDAPYENMKRINRQNMQTDIQLYRSVDNGQSFEDFGYIAQGTADVRELSYTDPALVTDRTTGKIFAFFVRAYDYRVGQSSAGFNEGDVEAEIQKRDVQDTVVVESLDGGQTWGNMRLLSALTAKVSSISTGDTIFDGRGRFVTSGAGIQLQYGEHAGRLIVPISVDIDPKDSAKFINLAIYSDDHGQTWQAGIGTAGGAGFSGDVSKIVELSDGRLMMSSKDNDKPRWVSYSEDQGENWSTPKRKIIAPPQHPEKHNTGINVGLIRAYPNAPENSAAARVLLYSAPIDQRYSHKHTEDGRNNGWVMGSCDDGKTWSFGRQIEKNRFQYSSMTVMSDGNIGMVYESGDFSTGMNLKFAKFNMAWLGADCHSNEALGLTGDIDKEIVEAQEKAAEATKEAQEAAEKVQKLTEELAAARKENDELKNQVKGFKEAVGDLANEAEDLADKVFKLETAVTEAKEKATVAEKAASDAVTQLQKAESIAEEQKAKAESAAAEAQALREKLERLEGSILTVKENPEAEEIADLSSTAKDAADAARRAATDANGALSGQKQDEEKPAMGLMGILKVLAGIIPLVAIIATIFQTFRLPFNIPGMR
glycan array binding signal (z-score) [1]: 1.01 | glycan array binding signal (z-score) [2]: 3.22 | glycan array binding signal (z-score) [3]: 0.001 | glycan array binding signal (z-score) [4]: 1.3 | glycan array binding signal (z-score) [5]: -0.377 | glycan array binding signal (z-score) [6]: 0.149 | glycan array binding signal (z-score) (Gal(a1-2)Gal): -1.72 | glycan array binding signal (z-score) (Gal(b1-2)Gal): 2.93 | glycan array binding signal (z-score) [7]: 1.05 | glycan array binding signal (z-score) [8]: -1.28 | glycan array binding signal (z-score) [9]: -1.71 | glycan array binding signal (z-score) [10]: 2.84 | glycan array binding signal (z-score) [11]: -0.787 | glycan array binding signal (z-score) (Gal(b1-4)Gal): -1.5 | glycan array binding signal (z-score) [12]: 1.11 | glycan array binding signal (z-score) (Gal3S(b1-4)Glc6S): -0.269 | glycan array binding signal (z-score) [13]: -0.594 | glycan array binding signal (z-score) [14]: 0.818 | glycan array binding signal (z-score) (GalNAc(b1-3)Gal): -1.91 | glycan array binding signal (z-score) [15]: 3.38 | glycan array binding signal (z-score) (Glc(a1-4)Glc): -0.111 | glycan array binding signal (z-score) (GlcA(b1-3)Gal): 2.74 | glycan array binding signal (z-score) [16]: 3.02 | glycan array binding signal (z-score) [17]: -1.05 | glycan array binding signal (z-score) [18]: 3.97 | glycan array binding signal (z-score) [19]: -0.683 | glycan array binding signal (z-score) [20]: -0.213 | glycan array binding signal (z-score) [21]: 3.74 | glycan array binding signal (z-score) [22]: -0.263 | glycan array binding signal (z-score) (Man(a1-3)[Man(a1-6)]Man): -0.151 | glycan array binding signal (z-score) (Neu5Ac(a2-3)Gal): 0.353 | glycan array binding signal (z-score) [23]: 1.83 | glycan array binding signal (z-score) [24]: 0.603 | glycan array binding signal (z-score) [25]: -1.04 | glycan array binding signal (z-score) [26]: 0.122 | glycan array binding signal (z-score) [27]: -0.077 | glycan array binding signal (z-score) [28]: -0.068 | glycan array binding signal (z-score) (Neu5Gc(a2-6)GalNAc): 0.15
